Source: PubChem (National Center for Advancing Translational Sciences (NCATS))
Only some compounds are listed: those with a hit (about 17% of all), similar ones and a draw of the others.
HepG2 tox: kills HepG2 cells in TGF-b inhibitor counter-screen. HepG2 CAGA-GFP viability, ATP luminescence, 18 h. Potency, µM (highest dose often 46.1 µM), without a hit: at the highest dose activity change, negative = cytotoxicity, hits mostly cytotoxic. 410,000 compounds, 0.76% hits. AID 588856
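HepG2 CAGA-GFP cells (1000/well, DMEM with 1% FBS) received compound, then TGF-beta at 500 pg/mL final, and were incubated 18 hours at 37 degrees C. Viability was read by CellTiter-Glo luminescence. Media-only wells were set as complete cell-killing and DMSO as no toxicity.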
HT1080-NT tox: kills 2HG-producing HT-1080-NT fibrosarcoma cells | HT-1080-NT fibrosarcoma viability, CellTiter-Glo ATP luminescence, 48 h | Potency, µM (titrated, usually from 46.1 µM), without a hit: at the highest dose activity, negative = less viability, usual class: cytotoxic | 360,000 compounds, 1.6% hits | AID 686970;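 note: NT is the 2HG producing partner of a matched IDH1 knockdown line; 0% = DMSO-treated cells and -100% = media-only wells without cells; nearly all actives have a fitted effect of over 55% in size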
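Compounds were tested in concentration-response format on HT-1080-NT cells for 48 hours at 37 degrees C. Cell viability came from CellTiter-Glo luminescence; curves were classified by r2, response magnitude and activity.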
DT40 TDP1 CPT: DT40-hTDP1 cell growth loss with CPT | chicken DT40 Tdp1-/-;hTDP1 cells + 20 nM CPT, ATP luminescence, 48 h | Potency, µM (top dose mostly 46.2 µM), for the others: at the top dose activity change, negative = growth inhibition, hits mostly inhibitors | 420,000 compounds, 12% hits; note: % is set by controls: 0 for no effect and ±100 for the full control effect; nearly all actives have a fitted effect of over 55% in size
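Chicken DT40 Tdp1-/- cells stably complemented with human TDP1 were seeded at 400 cells/well in medium containing 20 nM camptothecin, exposed to pin-transferred compounds, and grown at 37 °C for at least 48 hr. Viability was read as ATP luminescence.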
HT1080 IDH1KD tx: HT-1080 IDH1 knockdown cell toxicity (counter line) | HT-1080 IDH1 knockdown viability, ATP luminescence, 48 h | Potency, µM (doses to about 46.1 µM), for inactives: top-dose activity, negative = toxicity, usual class: cytotoxic | 360,000 compounds, 2% hits | AID 686971;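 note: 0% = DMSO wells and -100% = cell-free medium wells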
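In this qHTS, HT-1080 cells depleted of IDH1 are exposed for 48 h at 37 °C to compound titrations. Toxicity is scored from CellTiter-Glo luminescence, with DMSO as full viability and medium alone as none.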
TGFb SMAD3 inh: TGF-b pathway inhibition; AID 588855; HepG2 CAGA-GFP TGF-b/SMAD3 reporter, GFP fluorescence, 18 h; TGF-beta stimulated, 500 pg/mL final; 410,000 compounds, 1.2% hits; Potency, µM (titrated, usually from 46.1 µM), without a hit: at the top dose activity, negative = inhibition, hits mostly inhibitors; note: % is set by controls: 0 for no effect and ±100 for the full control effect; nearly all actives have a fitted effect of over 65% in size
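Inhibition of TGF-beta-driven CAGA-GFP reporter expression in HEPG2 cells is measured by cellular GFP fluorescence after 18 h stimulation with 500 pg/mL recombinant TGF-beta in 1% FBS medium at 37 degrees C.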
DT40 TDP1 no CPT: qHTS for Inhibitors of human tyrosyl-DNA phosphodiesterase 1 (TDP1): qHTS in cells in absence of CPT; DT40 Tdp1-/- hTDP1 cells, no CPT, ATP luminescence, 48 h; Potency, µM (titrated, usually from 46.2 µM), without a hit: top-dose activity change, negative = growth inhibition, hits mostly inhibitors; 420,000 compounds, 15% hits; note: % is set by controls: 0 for no effect and ±100 for the full control effect; nearly all actives have a fitted effect of over 55% in size
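Growth kinetics read by CellTiter-Glo luminescence after ≥48 hr at 37 °C. Cells: DT40 Tdp1-/- stably carrying human TDP1, 400 per well, compound exposure in the absence of CPT (DMSO vehicle).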
Numbers without * were called inactive; u = inconclusive; x = no result given. Calls come from the whole dose curve; as a rule, active = well fitted curve in the direction sought with a large enough effect; inconclusive = small, poorly fitted or top-dose-only effect, or another doubt; inactive = no such curve, though single readings can be large; an effect the other way counts as inactive or inconclusive. Potency is the fitted concentration of half-maximal effect.

SMILES	HepG2 tox	HT1080-NT tox	DT40 TDP1 CPT	HT1080 IDH1KD tx	TGFb SMAD3 inh	DT40 TDP1 no CPT
CCOc1ccc(C(=O)NCCCN(CC)CC)cc1	-19%	0%	-4%	12%	1%	2%
COc1ccc(CN2C(=O)C(NC(=O)c3ccccc3OC)(C(F)(F)F)N=C2c2ccccc2)cc1 (stereo not drawn)	-21%	x	18µM*	x	u	15µM*
Cc1nc2ccc(NS(=O)(=O)c3ccc(F)c(F)c3)cc2s1	-10%	3%	18µM*	-6%	-9%	u
CCCS(=O)(=O)c1c(S(=O)(=O)CCC)c2c(C)cccn2c1C(=O)N/N=C/c1cc(O)cc(O)c1	-12%	u	0.82µM*	7.3µM*	-15%	15µM*
CCOc1ccc(S(=O)(=O)N(C(=O)c2ccncc2)c2ccc3oc(C)c(C(=O)OC)c3c2)cc1	-22%	x	1µM*	x	u	0.92µM*
CCOC(=O)C1=C(C)NC(C)=C(C(=O)OCC)C1C	-3%	-8%	-29%	-28%	-20%	-51%
C#CCOc1ccc(Cl)cc1/C=C1/C(=O)ON=C1C	1%	-29%	23µM*	-9%	-10%	u
COc1ccc(C2(CNC(=O)c3ccc(OC)c([N+](=O)[O-])c3)CCCCC2)cc1OC	-17%	3%	u	22%	5%	21µM*
O=C(C[C@H]1C[C@@H]2c3cc(NC(=O)Nc4ccccc4)ccc3O[C@@H]2[C@@H](CO)O1)NCC1CC1	-3%	-5%	0%	u	17%	u
CN(Cc1ccc(F)cc1)C(=O)CN1CCN(S(=O)(=O)c2ccc3c(c2)OCCCO3)CC1	-21%	-3%	-26%	4%	-5%	u
CC(C)c1ccc2oc(-c3cc(NC(=O)c4cccnc4)ccc3Cl)nc2c1	-105%	x	u	x	u	16µM*
COc1ccccc1N=CC1=C(O)CC(c2ccccc2)CC1=O (stereo not drawn)	2%	u	5.2µM*	u	-16%	9.2µM*
CC(C)Cn1c(/C=C/c2ccccc2)nc2ccccc21	-4%	u	u	-23%	-36%	u
CN(C)c1ccc(CNC(=O)c2ccc3nc(Cc4ccccc4)oc3c2)cc1	-25%	x	u	x	u	21µM*
CC(C)C[C@H]1CN=C(N(C)C)N1CC1CCCC1	-13%	-7%	u	-5%	-8%	u
CCc1ccc([C@@H]2CC=C(C(=O)O)[C@H](c3cccc(Cl)c3)N2S(=O)(=O)c2ccc(C)cc2)cc1	-42%	-2%	-21%	-1%	u	-25%
COc1ccc(CN(C)S(=O)(=O)c2nnc(NC(=O)c3cccc(F)c3)s2)cc1	-30%	u	-17%	u	u	u
COc1ccc(CCNC(=O)C2CC(c3cc(C(F)(F)F)cc(C(F)(F)F)c3)=NO2)cc1 (stereo not drawn)	6%	14%	u	7%	-1%	u
COC(=O)c1ccc(C(NC(=O)OCc2ccccc2)/C(C)=C/[C@@H](C)C(=O)NCc2ccc(-c3ccccc3)cc2)cc1 (stereo partly drawn)	-7%	5%	u	-4%	-28%	u
CCCCn1nc(C(=O)NCC(c2cccs2)N2CCOCC2)c2ccccc2c1=O (stereo not drawn)	-30%	0%	u	-1%	-24%	21µM*
COC(=O)c1cc2sc(C)cc2n1Cc1ccccc1	-1%	x	u	x	6%	u
CC(C)C(=O)Nc1ccc(Nc2ccccc2)cc1	-29%	3%	12µM*	-2%	1%	10µM*
CCN1CCN(C(c2cccs2)C(C)NC(=O)C(=O)N2CCCCC2)CC1 (stereo not drawn)	12%	19%	-1%	8%	2%	7%
O=C(O)CCCC[C@@H]1SC[C@H]2NC(=O)N[C@@H]12	x	x	6%	x	x	-12%
CCOC(=O)c1ccc(OCCN2C[C@H](O)[C@@H](O)[C@H](O)[C@H]2CO)cc1	x	x	-3%	x	x	u
SMILES	HepG2 tox	HT1080-NT tox	DT40 TDP1 CPT	HT1080 IDH1KD tx	TGFb SMAD3 inh	DT40 TDP1 no CPT
CCCCNc1nc2ccccc2c2nc(-c3ccccc3)nn12	-37%	x	u	x	u	21µM*
COc1cc(C(=O)N=c2sc3c(C)ccc(OC)c3n2C)cc(OC)c1OC	0%	11%	15µM*	0%	3%	5.2µM*
CCOC(=O)c1[nH]c(C)c(C(=O)Nc2ccc(C)c(F)c2)c1C	-36%	10µM*	10µM*	3.5µM*	-13%	18µM*
CCC1CCCCN1CCCNC(=O)c1cn(CC)c2ccc(S(=O)(=O)N3CCc4ccccc4C3)cc2c1=O (stereo not drawn)	-7%	0%	u	-6%	10%	u
CC(=O)Nc1ccc(NC(=O)C(C)Sc2n[nH]c(=O)n2Cc2ccccc2)cc1 (stereo not drawn)	1%	12%	-6%	2%	14%	-8%
O=c1c2ccccc2nc(SCc2ccccc2)n1Cc1ccco1	-16%	-1%	-23%	-13%	-24%	u
O=C(CCN1CCCCC1)c1cccc(Cl)c1	-1%	-2%	21µM*	-6%	0%	u
CC(=O)c1cn(CC(=O)Nc2cccc(C)c2C)c2ccccc12	-19%	0%	u	u	-15%	26µM*
CCC1CC=CC2C1C(=O)N(Cc1ccccc1)C2c1ccoc1 (stereo not drawn)	-100%	x	x	x	10µM*	x
COc1ccc(CC(N)c2csc(Nc3nc(C)cnc3C)n2)cc1 (stereo not drawn)	-25%	u	18µM*	u	-2%	15µM*
Cc1ccc(-n2ncc3c(N4CCCCCC4)ncnc32)cc1	-1%	x	u	x	-1%	u
COCCNC(=O)C1(C)CCN(C(=O)c2ccc3ccccc3n2)C1 (stereo not drawn)	9%	22%	6%	16%	15%	-22%
